Measurements from PubChem BioAssay (NCATS).
Several values for one entry are separate records, joined by “and”; a condition that tells them apart may be missing. Equal values may be shown once. Inconclusive results are not listed. A structure can be active in one record and inactive in another. Activity calls are given as the source filed them. Calls come from the whole dose curve; as a rule, active = well fitted curve in the direction sought with a large enough effect; inconclusive = small, poorly fitted or top-dose-only effect, or another doubt; inactive = no such curve, though single readings can be large; an effect the other way counts as inactive or inconclusive.

Tests used:
[1] = biological target: Rap guanine nucleotide exchange factor 3 (Homo sapiens) (UniProt O95398); assay: Confirmatory qHTS for antagonist of cAMP-regulated guanine nucleotide exchange factor 3 (EPAC1) (AID 1645880); note: nearly all actives have a fitted effect of over 55% in size; note: potency is the fitted concentration of half-maximal effect
Procedure, shortened: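 Nucleotide exchange uses 100 nM EPAC1, 250 nM RAP1B-BODIPY-GDP and 50 uM GDP, with compounds in a concentration-titration series. After 5 min at room temperature, fluorescence (480 nm ex/540 nm em) is read every 5 min for 30 min. Data are normalized to control ATA and DMSO.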

[2] = biological target: Rap guanine nucleotide exchange factor 3 (Homo sapiens) (UniProt O95398); assay: Confirmatory qHTS for agonist of cAMP-regulated guanine nucleotide exchange factor 3 (EPAC1) (AID 1645881); note: nearly all actives have a fitted effect of over 75% in size; note: potency is the fitted concentration of half-maximal effect;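 for activation: EPAC1 catalysed release of BODIPY-GDP from Rap1B seen as fluorescence loss; 100% = effect of cAMP agonist control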
[3] = biological target: Rap guanine nucleotide exchange factor 4 (Homo sapiens) (UniProt Q8WZA2); assay: Confirmatory qHTS for agonist of cAMP-regulated guanine nucleotide exchange factor 4 (EPAC2) (AID 1645884);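 note: nucleotide exchange releases bodipy-GDP from Rap1 and this lowers its fluorescence; nearly all actives have a fitted effect of over 65% in size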; note: potency is the fitted concentration of half-maximal effect; for activation: % is set by controls: 0 for no effect and ±100 for the full control effect
[4] = biological target: Rap guanine nucleotide exchange factor 4 (Homo sapiens) (UniProt Q8WZA2); assay: Confirmatory qHTS for antagonist of cAMP-regulated guanine nucleotide exchange factor 4 (EPAC2) (AID 1645885); note: nearly all actives have a fitted effect of over 25% in size; note: potency is the fitted concentration of half-maximal effect; for activity change, negative = inhibition: % is set by controls: 0 for no effect and ±100 for the full control effect
[5] = biological target: Rap guanine nucleotide exchange factor 3 (Homo sapiens) (UniProt O95398); assay: Counterscreen qHTS for antagonist of cAMP-regulated guanine nucleotide exchange factor 3 (EPAC1) (AID 1645888);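 note: fluorescence loss as bound BODIPY-GDP is released from Rap1B; % of control where 0% means no effect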
Procedure, shortened: (§1)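 Rap1B-BODIPY-GDP 250 nM + GDP 50 uM; cpds 7-pt, final 9.74 nM–152 uM (activator mode) or from 7.32 nM upwards (inhibitor mode); RT; FI 480/540 nm at 5 and 30 min, then ± cAMP, reread.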

[6] = biological target: Rap guanine nucleotide exchange factor 3 (Homo sapiens) (UniProt O95398); assay: Counterscreen qHTS for agonist of cAMP-regulated guanine nucleotide exchange factor 3 (EPAC1) (AID 1645889); note: nearly all actives have a fitted effect of over 40% in size; note: potency is the fitted concentration of half-maximal effect; for activation: % of control where 0% means no effect
Procedure, shortened: as §1

Chain of Rap guanine nucleotide exchange factor 3 (Homo sapiens) (O95398 whole entry, looked up): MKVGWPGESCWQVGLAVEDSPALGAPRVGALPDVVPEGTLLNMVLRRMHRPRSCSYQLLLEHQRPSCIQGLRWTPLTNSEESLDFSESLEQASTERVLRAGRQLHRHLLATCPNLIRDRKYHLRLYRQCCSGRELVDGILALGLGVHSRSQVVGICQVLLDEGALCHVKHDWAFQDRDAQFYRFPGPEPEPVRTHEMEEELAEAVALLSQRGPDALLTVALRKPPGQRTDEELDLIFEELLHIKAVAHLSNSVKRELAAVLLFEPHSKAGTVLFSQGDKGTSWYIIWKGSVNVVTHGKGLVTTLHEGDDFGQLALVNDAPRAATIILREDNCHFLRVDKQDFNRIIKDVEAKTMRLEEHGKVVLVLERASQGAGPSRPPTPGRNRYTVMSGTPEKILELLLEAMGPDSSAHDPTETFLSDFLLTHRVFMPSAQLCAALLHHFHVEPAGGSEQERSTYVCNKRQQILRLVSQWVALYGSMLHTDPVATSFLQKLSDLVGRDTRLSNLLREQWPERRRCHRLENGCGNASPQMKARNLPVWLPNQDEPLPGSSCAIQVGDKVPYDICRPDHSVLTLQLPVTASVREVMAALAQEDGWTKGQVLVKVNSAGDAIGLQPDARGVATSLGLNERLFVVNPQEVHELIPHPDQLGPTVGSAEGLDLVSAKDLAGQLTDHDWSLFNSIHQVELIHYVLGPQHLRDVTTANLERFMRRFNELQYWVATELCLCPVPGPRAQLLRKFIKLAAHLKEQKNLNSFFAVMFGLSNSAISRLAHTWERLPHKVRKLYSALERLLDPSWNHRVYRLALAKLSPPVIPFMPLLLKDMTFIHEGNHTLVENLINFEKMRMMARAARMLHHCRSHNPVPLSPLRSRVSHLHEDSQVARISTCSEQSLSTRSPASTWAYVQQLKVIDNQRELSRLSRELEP
Chain of Rap guanine nucleotide exchange factor 4 (Homo sapiens) (Q8WZA2 whole entry, looked up): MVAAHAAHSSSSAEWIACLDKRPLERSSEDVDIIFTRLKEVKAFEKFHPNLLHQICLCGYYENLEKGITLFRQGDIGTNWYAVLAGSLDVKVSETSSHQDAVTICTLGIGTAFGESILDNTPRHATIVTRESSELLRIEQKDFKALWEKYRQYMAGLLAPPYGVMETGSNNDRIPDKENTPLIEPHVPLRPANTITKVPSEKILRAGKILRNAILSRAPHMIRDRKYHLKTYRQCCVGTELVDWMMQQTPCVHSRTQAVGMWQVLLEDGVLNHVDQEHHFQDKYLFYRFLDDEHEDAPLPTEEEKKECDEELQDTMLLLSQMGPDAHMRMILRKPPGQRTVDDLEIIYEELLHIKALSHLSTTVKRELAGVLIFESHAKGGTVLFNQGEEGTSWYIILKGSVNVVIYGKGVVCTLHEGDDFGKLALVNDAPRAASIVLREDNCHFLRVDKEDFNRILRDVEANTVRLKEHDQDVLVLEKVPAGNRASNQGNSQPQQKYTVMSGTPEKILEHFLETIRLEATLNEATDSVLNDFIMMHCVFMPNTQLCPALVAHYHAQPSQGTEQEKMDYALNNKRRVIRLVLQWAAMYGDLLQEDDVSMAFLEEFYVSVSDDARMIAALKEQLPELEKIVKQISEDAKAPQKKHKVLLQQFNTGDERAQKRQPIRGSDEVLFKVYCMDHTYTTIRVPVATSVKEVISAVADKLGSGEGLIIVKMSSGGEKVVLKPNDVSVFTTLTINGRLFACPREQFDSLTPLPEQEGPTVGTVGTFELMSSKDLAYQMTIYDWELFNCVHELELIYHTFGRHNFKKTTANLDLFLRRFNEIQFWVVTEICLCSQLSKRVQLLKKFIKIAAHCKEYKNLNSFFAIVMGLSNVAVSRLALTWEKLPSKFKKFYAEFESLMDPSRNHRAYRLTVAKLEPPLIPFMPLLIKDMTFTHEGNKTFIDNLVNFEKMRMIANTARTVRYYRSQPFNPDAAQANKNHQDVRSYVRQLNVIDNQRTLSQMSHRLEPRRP

Cc1ccc2c(c1)C=CC(C#N)N2C(=O)c1ccccc1 (configuration not stated)
inactive: Potency [1] | Potency [2] | Potency [3] | Potency [4] | Potency [5] | Potency [6]

COCCNC(=O)CS(=O)Cc1nc(-c2ccc(Cl)cc2)oc1C (configuration not stated)
inactive: Potency [1] | Potency [2] | activation [3] 3.09% [at 17.1 µM, percent relative to cAMP agonist control] | Potency [4] | activity change, negative = inhibition [5] 7.48% [at 30.8 µM] | activation [6] 14.9% [at 30.8 µM]

O=C1O/C(=C/c2ccccc2)N=C1c1ccccc1
inactive: Potency [1] | Potency [2] | Potency [3] | Potency [4] | Potency [5] | Potency [6]

Cc1ccc(-c2csc(NS(=O)(=O)c3cccc(F)c3)n2)o1
active: Potency [1] 14.1 µM
inactive: Potency [2] | activation [3] -0.922% [at 17.1 µM, percent relative to cAMP agonist control] | Potency [4] | activity change, negative = inhibition [5] -6.02% [at 30.8 µM] | activation [6] 14.9% [at 30.8 µM]

O/C=c1\ccc2cccc3nc(C(F)(F)F)nc1c23
active: Potency [2] 100 µM | Potency [3] 100 µM | Potency [6] 39.8 µM
inactive: Potency [1] | Potency [4] | Potency [5]

CCOc1c(OC)cccc1C(=O)NCC1(c2ccccc2)CCCC1
inactive: Potency [1] | Potency [2] | Potency [3] | Potency [4] | Potency [5] | Potency [6]

CN(C)c1ccc(/C=C/C(=O)c2ccc3c(c2)OCO3)cc1
inactive: Potency [1] | Potency [5]
active: Potency [2] 112 µM | Potency [3] 112 µM | Potency [4] 37.9 µM | Potency [6] 79.4 µM

Cc1nc2cc(NC(=O)CCS(=O)(=O)c3ccccc3)ccc2s1
inactive: Potency [1] | Potency [2] | activation [3] -6.47% [at 17.1 µM, percent relative to cAMP agonist control] | Potency [4] | activity change, negative = inhibition [5] -11.5% [at 30.8 µM] | activation [6] 14.1% [at 30.8 µM]

Cc1ccc(-n2nc3ccc(NC(=O)/C=C/c4ccco4)cc3n2)cc1
inactive: Potency [2] | activation [3] 5.31% [at 17.1 µM, percent relative to cAMP agonist control] | Potency [4] | activity change, negative = inhibition [5] 8.52% [at 30.8 µM] | activation [6] 13.9% [at 30.8 µM]
active: Potency [1] 39.8 µM

COCCOC(=O)C(C#N)c1nc2ccccc2nc1N1CCN(Cc2ccccc2)CC1 (configuration not stated)
inactive: Potency [1] | Potency [2] | activation [3] 10.5% [at 17.1 µM, percent relative to cAMP agonist control] | Potency [4] | activity change, negative = inhibition [5] 4.89% [at 30.8 µM] | activation [6] 38.2% [at 30.8 µM]

O=C(COC(=O)c1ccc(O)cc1O)Nc1nnc(-c2ccccc2)o1
active: Potency [4] 84.9 µM
inactive: Potency [1] | Potency [2] | Potency [3] | Potency [5] | Potency [6]

CCc1cc(C(=O)c2ccc(OC)cc2)c(NC(=O)CC(C)(C)CC(=O)O)s1
inactive: Potency [1] | Potency [2] | Potency [3] | Potency [4] | Potency [5] | Potency [6]

Cc1cc2ccccn2c1C(=O)c1ccc(C#N)cc1
inactive: Potency [1] | Potency [2] | Potency [3] | Potency [4] | Potency [5] | Potency [6]

COc1ccc(C(C#N)=Cc2cccc(OC)c2OC)cc1
active: Potency [4] 16.9 µM
inactive: Potency [1] | Potency [2] | Potency [3] | Potency [5] | Potency [6]

COc1cc2c(cc1OC)-c1cc(NC3CCCCC3)nc(=O)n1CC2
inactive: Potency [1] | Potency [2] | activation [3] -2.19% [at 17.1 µM, percent relative to cAMP agonist control] | Potency [4] | activity change, negative = inhibition [5] 14.4% [at 30.8 µM] | activation [6] 2.97% [at 30.8 µM]

O=C1NC(=O)/C(=C/c2ccccn2)S1
inactive: Potency [1] | Potency [2] | Potency [3] | Potency [4] | Potency [5] | Potency [6]

CCSc1nc2ccccc2c(OCc2ccccc2Cl)c1C(=O)OC
inactive: Potency [1] | Potency [2] | Potency [3] | Potency [4] | Potency [5] | Potency [6]

CC(=O)N1CCc2cc(Br)cc(S(=O)(=O)NCCCN(C)Cc3ccccc3)c21
active: Potency [4] 23.9 µM
inactive: Potency [1] | Potency [2] | Potency [3] | Potency [5] | Potency [6]

O=C1c2ccccc2S(=O)(=O)c2cc(N3CCC4(CC3)OCCO4)ccc21
active: Potency [4] 84.9 µM | Potency [6] 14.1 µM
inactive: Potency [1] | Potency [2] | Potency [3] | Potency [5]

O=C(COC(=O)Cc1ccc(Cl)cc1)Nc1ccc2[nH]c(=O)[nH]c2c1
inactive: Potency [1] | Potency [2] | activation [3] -3.41% [at 17.1 µM, percent relative to cAMP agonist control] | Potency [4] | activity change, negative = inhibition [5] -14.8% [at 30.8 µM] | activation [6] -0.761% [at 30.8 µM]

Cc1cc(C)c2nc(C)cc(Nc3ccc(C(=O)NCCO)cc3)c2c1
inactive: Potency [1] | Potency [2] | Potency [3] | Potency [4] | Potency [5] | Potency [6]

CCOc1cc(C(=O)Nc2ccc3c(c2)n(C)c(=O)c(=O)n3C)cc(OCC)c1OCC
inactive: Potency [1] | Potency [2] | Potency [3] | outcome [4] inactive [at 12.7 µM] | Potency [5] | Potency [6]

O=C1NN(c2cccc(Br)c2)C(=O)/C1=C\c1ccccc1
inactive: Potency [2] | Potency [3] | Potency [4] | Potency [5] | Potency [6]
active: Potency [1] 33.8 µM

O=C(CSCC(=O)N1CCOCC1)Nc1nc(-c2ccccc2)cs1
inactive: Potency [1] | Potency [2] | Potency [3] | Potency [5] | Potency [6]
active: Potency [4] 84.9 µM

CCOc1ccc(C(C(=O)NC2CCCC2)N(C(=O)c2snc(C(N)=O)c2N)C2CCCC2)cc1 (configuration not stated)
inactive: Potency [1] | Potency [2] | Potency [3] | Potency [4] | Potency [5] | Potency [6]

CC(=O)NC(C)c1nc2ccccc2n1Cc1ccccc1Cl (configuration not stated)
inactive: Potency [1] | Potency [2] | Potency [3] | Potency [4] | Potency [5] | Potency [6]

CCc1ccc2oc(C(=O)Nc3ccccc3OC)cc(=O)c2c1
inactive: Potency [1] | Potency [2] | Potency [3] | outcome [4] inactive [at 12.7 µM] | Potency [5] | Potency [6]

O=C(NC1CCC(O)CC1)c1cccc2cccnc12 (configuration not stated)
inactive: Potency [1] | Potency [2] | Potency [3] | Potency [4] | Potency [5] | Potency [6]

CCCCN(C(=O)CSCC(=O)Nc1ccc(C)cc1)c1c(N)n(CCCC)c(=O)[nH]c1=O
inactive: Potency [1] | Potency [2] | activation [3] 4% [at 17.1 µM, percent relative to cAMP agonist control] | Potency [4] | activity change, negative = inhibition [5] -21.2% [at 30.8 µM] | activation [6] 6.23% [at 30.8 µM]

CN1CCS/C1=C/C=C1\SC(=S)N(CC(=O)O)C1=O
inactive: Potency [1] | activation [3] 15.2% [at 17.1 µM, percent relative to cAMP agonist control] | Potency [4] | activity change, negative = inhibition [5] 62.8% [at 30.8 µM]
active: Potency [2] 50.1 µM | Potency [6] 14.1 µM

COc1ccc(C2c3c(-c4ccccc4O)n[nH]c3C(=O)N2Cc2ccco2)cc1 (configuration not stated)
inactive: Potency [1] | Potency [2] | Potency [3] | Potency [5] | Potency [6]
inactive and 37.9 µM (active): Potency [4]

CN(C)S(=O)(=O)N1CCN(S(=O)(=O)N(C)C)CC1
inactive: Potency [1] | Potency [2] | activation [3] 5.89% [at 17.1 µM, percent relative to cAMP agonist control] | Potency [4] | activity change, negative = inhibition [5] -14.8% [at 30.8 µM] | activation [6] 1.25% [at 30.8 µM]

CC1CCCCC1Nc1nc2ccc(Cl)cc2n2cnnc12 (configuration not stated)
inactive: Potency [1] | Potency [2] | Potency [3] | Potency [4] | Potency [5] | Potency [6]

CC(=O)Nc1nc(C)c(Oc2ccc(Cl)cc2Cl)c(=O)[nH]1
inactive: Potency [1] | Potency [2] | activation [3] 0% [at 17.1 µM, percent relative to cAMP agonist control] | Potency [4] | activity change, negative = inhibition [5] -5.48% [at 30.8 µM] | activation [6] 7.36% [at 30.8 µM]

CCCCN1C(=O)C(O)(c2c[nH]c3ccccc23)c2cc(Br)ccc21 (configuration not stated)
inactive: Potency [1] | Potency [2] | Potency [3] | Potency [4] | Potency [5] | Potency [6]

COC(=O)CC1(C(=O)OC)Oc2ccc(Br)cc2C(=O)N1c1cc(Cl)cc(Cl)c1 (configuration not stated)
active: Potency [4] 2.13 µM | Potency [6] 0.0282 µM
inactive: Potency [1] | Potency [2] | activation [3] 5.41% [at 17.1 µM, percent relative to cAMP agonist control] | activity change, negative = inhibition [5] -4.58% [at 30.8 µM]

NS(=O)(=O)c1ccc(NC(=O)Cc2c(F)cccc2Cl)cc1
inactive: Potency [1] | Potency [2] | Potency [3] | Potency [4] | Potency [5] | Potency [6]

Cc1cc2nc3c(=O)n(CCc4ccccc4)c(=O)[nH]c3nc2cc1N
inactive: Potency [2] | activation [3] 3.45% [at 17.1 µM, percent relative to cAMP agonist control] | Potency [4] | activity change, negative = inhibition [5] -6.16% [at 30.8 µM] | activation [6] 15.2% [at 30.8 µM]
active: Potency [1] 12.6 µM

O=[N+]([O-])c1cc(Cl)ccc1NCCc1ccccn1
inactive: Potency [1] | Potency [2] | activation [3] -1.04% [at 17.1 µM, percent relative to cAMP agonist control] | Potency [4] | activity change, negative = inhibition [5] -15.1% [at 30.8 µM] | activation [6] -0.252% [at 30.8 µM]

CCOc1ccc(NC(=O)CN(C)C(=O)c2ccccc2SCc2c(C)noc2C)cc1OCC
inactive: Potency [1] | Potency [2] | activation [3] 1.53% [at 17.1 µM, percent relative to cAMP agonist control] | Potency [4] | activity change, negative = inhibition [5] -10.4% [at 30.8 µM] | activation [6] 18% [at 30.8 µM]

CCOC(=O)c1ccc(NC(=O)CSc2nc(=O)n3cccc(C)c3n2)cc1
inactive: Potency [1] | Potency [2] | Potency [3] | Potency [4] | Potency [5] | Potency [6]

Cc1onc(-c2c(F)cccc2Cl)c1C(=O)OCC(=O)N(C)c1ccccc1
inactive: Potency [1] | Potency [2] | activation [3] 4.47% [at 17.1 µM, percent relative to cAMP agonist control] | Potency [4] | activity change, negative = inhibition [5] -6.38% [at 30.8 µM] | activation [6] 12.2% [at 30.8 µM]
